Sa RN4220 lethal: kills Staphylococcus aureus RN4220; inhibition, % (no concentration beside the values); actives 0.33% (n = 330,000); S. aureus RN4220 growth, OD600, 16 h; in the data active means inhibition above about 85%;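 further: plate controls were untreated cells for no effect and reference antibiotic for full effect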
Mtb hypoxia inh: inhibitors of hypoxia-regulated fluorescent reporter in Mycobacterium tuberculosis; M. tuberculosis hypoxia-regulated fluorescent reporter, fluorescence; fluorescence inhibition, % (no concentration beside the values); actives 0.1% (n = 300,000); AID 1159583; in the data active means fluorescence inhibition mostly above about 23%, no sharp cut-off; inactive means mostly below about 17%
BH1578 lux ind: quorum light induction in luxS cqsA deficient V. cholerae; activation, % at 18.7 µM; actives 0.16% (n = 350,000); V. cholerae BH1578 lux reporter, luminescence, 6 h; in the data active means activation mostly above about 9.7%, no sharp cut-off; inconclusive means no clear call, values can overlap the other calls; inactive means mostly below about 3.7%
CCHF vOTU inh: CCHFV vOTU protease inhibition. Pep-AMC fluorescence. inhibition, % at 11.5 µM. actives 0.55% (n = 370,000). AID 651958; in the data active means inhibition above about 30%; further: 0% = vehicle wells with enzyme and 100% = no enzyme wells
Sa ugtP lethal: kills S. aureus RN4220 lacking UgtP; growth inhibition, % (concentration not given with the values); actives 0.54% (n = 330,000); S. aureus RN4220 ugtP deletion, OD600 growth, 16 h; AID 1259309; in the data active means growth inhibition above about 68%;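 further: plate controls were untreated wells for no effect and antibiotic for full effect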
PfHsp40 rescue: compounds rescuing yeast from Plasmodium falciparum HSP40 toxicity; actives 0.68% (n = 340,000); S. cerevisiae expressing PfHsp40, growth rescue, ATP luminescence; growth rescue, % at 12.5 µM; in the data active means growth rescue above about 28%, passing the limit was not always enough; inconclusive means no clear call, values can overlap the other calls;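 further: yeast W303a lacking pdr1 and pdr3 grown in galactose medium; growth measured after three days at 30 °C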
The depositor's hits bear a star; i = inactive; ? = inconclusive; . = no result shown. Rows were chosen to be rich in hits. Some 1.7% of all compounds tested hit in one or more screens of this group.

SMILES	Sa RN4220 lethal	Mtb hypoxia inh	BH1578 lux ind	CCHF vOTU inh	Sa ugtP lethal	PfHsp40 rescue
Cc1csc2nc(CNS(=O)(=O)c3ccc4c(c3)OCCO4)cn12	30	-4	-1	-3	24	63*
O=C(N/N=C/c1cn(-c2ccccc2)nc1-c1cccs1)c1ccccc1F	.	.	-1	.	.	201*
N/C(=N\OC(=O)CCCOc1ccc(Cl)cc1Cl)c1ccncc1	-2	11	5	0	2	170*
CCOc1cc(/C=N/Nc2ncnc(Cl)c2N)ccc1O	.	.	0	6	.	0
C=CCn1c(O)c(C=Nc2ccc(F)cc2)c(=O)[nH]c1=O	2	9	2	-1	9	-2
O=C(CSc1nnc(-c2ccccc2)n1Cc1ccccc1)NNC(=O)c1ccccc1O	14	.	i	-6	3	166*
O=C(NN=Cc1cn(-c2ccccc2)nc1-c1cccs1)c1ccc(Cl)cc1	-4	-8	.	.	-19	.
O=C(CSc1nnc(-c2ccc(F)cc2)o1)N1CCCCC1	2	46*	i	25	-6	0
Cc1nc2ccc(Cl)cc2[nH]1	5	7	-7	2	11	0
N#CC(=C1CCCN1)c1ccc2ccccc2n1	11	.	.	.	-5	.
COC(=O)C1=C(c2ccccc2)CC2CCC1N2C(=O)NCCO (stereo not given)	6	5	.	.	1	.
Cn1c(N/N=C/c2cccs2)cc(=O)n(C)c1=O	.	.	33*	-2	.	-1
CCCCCCCCCCCCN1C(CC(C)=O)c2cc(F)cc(F)c2S1(=O)=O (stereo not given)	2	15	.	.	8	.
O=C(NN=Cc1ccc(Br)cc1)c1cc[n+]([O-])cc1	-4	-9	.	.	3	.
COc1ccc(Cl)cc1C(=O)NNC(=S)NC(=O)c1cc(-c2ccc(Cl)cc2)nc2ccccc12	115*	.	i	9	57	-1
CN(C)CCOc1ccc(-c2c(-c3ccccc3)sc3ccccc23)cc1	100*	51*	-1	0	100*	33*
COC(=O)C1=C(c2ccc(C(C)=O)cc2)CC2CCC1N2C(=O)N1CCC(C)CC1 (stereo not given)	6	11	.	.	1	.
C#CCNC(=O)C1=CC(c2ccc(C#C)cc2)C(CCCO)C(OCC)O1 (stereo not given)	2	11	.	.	-7	.
Cc1cccc(-n2c(/C=C/c3ccc([N+](=O)[O-])o3)nc3ccccc3c2=O)c1	69	5	0	-9	99*	0
Cc1ccnc(SCc2cc(=O)c(OC(=O)c3ccc(S(=O)(=O)N4CCCC4)cc3)co2)n1	1	-3	0	-7	6	1
CCCCCCCC#Cc1ccccc1C=NS(=O)c1ccc(C)cc1 (stereo not given)	-2	5	.	.	99*	.
O=C(NCCC(=O)N1CCN(c2ccccc2F)CC1)c1ccco1	3	0	i	0	5	0
Cc1nc(SCc2ccc(OCCC(C)C)cc2)n[nH]1	17	10	i	16	4	301*
O=S(=O)(c1ccccc1)c1cc(O)ccc1O	1	-4	-1	-7	0	1
CN1CCN(CCCNc2nc3ccccc3c3nc(-c4ccccc4)nn23)CC1	4	17	-1	-5	11	-3
SMILES	Sa RN4220 lethal	Mtb hypoxia inh	BH1578 lux ind	CCHF vOTU inh	Sa ugtP lethal	PfHsp40 rescue
CC1CN(C)C(C)CC1OC(=O)C(c1ccccc1)c1ccccc1 (stereo not given)	1	4	0	-5	86*	.
CCc1ccc2c(c1)C(=NN(C)C(=S)NC)C(=O)N2	13	13	.	.	1	.
C=CCC(Cc1ccc(F)cc1)C(=O)OCC1CCCN1C(=O)C(CC=C)CC(=O)N(CCO)Cc1ccccc1 (stereo not given)	0	-1	.	.	0	.
O=C(NCc1ccccn1)Nc1ccccc1C(F)(F)F	2	6	i	-7	-4	-1
O=C(NCc1ccccc1)C1=CC(c2ccc(C(F)(F)F)cc2)CC(OCCCCO)O1 (stereo not given)	0	13	.	.	8	.
COc1cc(Cl)c(C)cc1NC(=O)CSc1cc(Cl)ccc1Cl	1	2	0	6	95*	0
Cc1cc(NC(c2cccnc2)c2ccc3cccnc3c2O)no1 (stereo not given)	11	13	3	-2	-8	?
CC(=O)c1sc(NC(=O)CS(=O)(=O)c2ccc(F)cc2)nc1C	2	10	28*	9	0	0
CCCCCCc1ccc(-c2ncc(N)cn2)cc1	5	5	0	10	100*	2
CCCCCCNC(=O)NC(Cc1ccc(O)cc1)C(=O)NCCCC1CN2C(=NCC2C)N1CC1CCC1 (stereo not given)	5	-2	.	.	2	.
Cc1cc(C)c(O)c(CN(C)Cc2cc(Cl)cc(Cl)c2O)c1	100*	2	i	5	86*	2
COc1ccc(CNn2c(-c3cccc(C)c3)nc3ccccc3c2=O)cc1OC	5	7	i	-1	7	-1
COc1ccc2nc(-n3c(C)ccc3C)sc2c1	12	-5	-7	-10	30	2
CC(C)C(=O)Nc1ncc(Cc2ccccc2Cl)s1	3	4	i	15	-1	0
CC(=NNc1ccc(S(N)(=O)=O)cc1[N+](=O)[O-])c1cccnc1	5	0	.	.	-1	.
Clc1ccc(C(Cn2ccnc2)OCc2c(Cl)cccc2Cl)c(Cl)c1 (stereo not given)	72	24	i	18	94*	103*
Cc1ccc(SCCNS(=O)(=O)c2ccc3c(c2)OCCO3)cc1	4	-6	i	13	17	4
O=C(NC(=S)N(CCc1ccccc1)CCc1ccccc1)c1ccco1	26	-5	0	3	4	187*
Cc1c(CCOC(=O)CC23CC4CC(CC(C4)C2)C3)sc[n+]1Cc1ccccc1	87	8	i	-15	100*	3
CCOC(=O)C1CCN(S(=O)(=O)c2ccc(NC(=O)OC)cc2)CC1	0	.	.	0	-3	-1
CCC1=NNc2cccc3c(OC)ccc1c23	-5	60*	.	.	-3	.
Oc1ccccc1-c1nc2c3ccccc3c3ccccc3c2[nH]1	100*	3	i	-29	98*	-1
Fc1cccc2sc(Nc3nnc(-c4ccco4)o3)nc12	50	-63	i	-9	38	74*
CC1CCCN(C(=O)CSc2nnc(-c3ccc(O)cc3)o2)C1 (stereo not given)	1	18	i	7	5	1

Screening results from PubChem.
